Test results as given in the supplement of paper PMC11732987, “Enantioselective OTUD7B fragment discovery through chemoproteomics screening and high-throughput optimisation” (Communications Chemistry, 2025).

Columns and labels:
Experiment in all cases: log2 ratio of Biotin-Ahx-Ub-VS probe labelling (fragment/DMSO); higher = less target engagement (more negative = stronger competition), active = hit call of the paper (q ≤ 0.05, log2 ratio ≤ -1)
Conditions in all cases: compound concentration: 200 uM; treatment time: 3 h
[1] = molecular target: T1, OTUD6B (UniProt Q8N6M0)
T1 sequence (whole entry): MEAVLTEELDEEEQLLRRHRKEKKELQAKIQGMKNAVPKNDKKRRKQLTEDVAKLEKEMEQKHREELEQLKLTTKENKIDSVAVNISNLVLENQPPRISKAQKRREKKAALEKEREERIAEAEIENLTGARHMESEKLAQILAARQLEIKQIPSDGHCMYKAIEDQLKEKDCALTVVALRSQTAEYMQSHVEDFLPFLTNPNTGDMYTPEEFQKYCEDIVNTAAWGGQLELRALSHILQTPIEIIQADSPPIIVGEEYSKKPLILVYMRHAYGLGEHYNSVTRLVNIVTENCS
Outline: (§1)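 Global-median-normalised Spectronaut label-free quantities were compared by unpaired t-test, and values are average log2 ratios of fragment over vehicle. Only proteins with ≥2 unique peptides were used. HEK293T lysate (495 µg per sample) was treated in triplicate with fragment at 200 µM or vehicle for 3 h and then with Biotin-Ahx-Ub-VS at 0.5 µM final for 1 h. Labelled DUBs were then NeutrAvidin-enriched, digested with LysC and trypsin, and run by diaPASEF LC-MS/MS.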

[2] = molecular target: T2, OTUD7B (UniProt Q6GQQ9)
T2 sequence (whole entry): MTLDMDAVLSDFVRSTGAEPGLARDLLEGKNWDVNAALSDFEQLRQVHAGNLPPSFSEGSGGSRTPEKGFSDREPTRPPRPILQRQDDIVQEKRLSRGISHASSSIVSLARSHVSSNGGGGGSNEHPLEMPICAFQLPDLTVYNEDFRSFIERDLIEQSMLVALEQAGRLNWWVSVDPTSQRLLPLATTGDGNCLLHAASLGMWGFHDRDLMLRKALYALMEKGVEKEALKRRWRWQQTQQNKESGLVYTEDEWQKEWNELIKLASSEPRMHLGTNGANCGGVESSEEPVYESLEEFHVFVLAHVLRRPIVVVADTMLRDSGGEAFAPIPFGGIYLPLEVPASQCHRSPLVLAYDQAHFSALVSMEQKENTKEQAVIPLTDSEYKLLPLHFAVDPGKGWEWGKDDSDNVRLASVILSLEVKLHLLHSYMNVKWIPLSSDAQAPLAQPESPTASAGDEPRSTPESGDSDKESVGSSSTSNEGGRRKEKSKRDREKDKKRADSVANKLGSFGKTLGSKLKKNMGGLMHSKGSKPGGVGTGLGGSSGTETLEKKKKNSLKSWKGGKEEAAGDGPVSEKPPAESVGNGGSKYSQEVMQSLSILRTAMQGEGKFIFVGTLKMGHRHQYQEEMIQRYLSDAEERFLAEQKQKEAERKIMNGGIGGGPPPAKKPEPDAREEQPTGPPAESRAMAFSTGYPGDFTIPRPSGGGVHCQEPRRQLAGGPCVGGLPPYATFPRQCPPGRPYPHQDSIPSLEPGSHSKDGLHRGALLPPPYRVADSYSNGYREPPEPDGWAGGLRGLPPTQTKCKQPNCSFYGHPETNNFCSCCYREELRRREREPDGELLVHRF
Outline: as §1

[3] = molecular target: PRPF8 (UniProt Q6P2Q9)
Outline: as §1

[4] = molecular target: T3, PSMD7 (UniProt P51665)
T3 sequence (whole entry): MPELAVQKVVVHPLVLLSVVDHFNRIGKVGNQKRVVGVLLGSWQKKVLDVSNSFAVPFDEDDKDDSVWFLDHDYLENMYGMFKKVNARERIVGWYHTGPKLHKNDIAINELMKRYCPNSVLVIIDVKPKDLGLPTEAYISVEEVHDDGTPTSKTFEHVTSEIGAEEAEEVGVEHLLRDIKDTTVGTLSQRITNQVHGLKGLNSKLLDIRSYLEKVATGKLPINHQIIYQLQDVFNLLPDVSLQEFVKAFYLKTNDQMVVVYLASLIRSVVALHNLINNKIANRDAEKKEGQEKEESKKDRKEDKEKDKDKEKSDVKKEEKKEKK
Outline: as §1

[5] = molecular target: UCHL1 (UniProt P09936)
UCHL1, sequence (P09936 whole entry, looked up): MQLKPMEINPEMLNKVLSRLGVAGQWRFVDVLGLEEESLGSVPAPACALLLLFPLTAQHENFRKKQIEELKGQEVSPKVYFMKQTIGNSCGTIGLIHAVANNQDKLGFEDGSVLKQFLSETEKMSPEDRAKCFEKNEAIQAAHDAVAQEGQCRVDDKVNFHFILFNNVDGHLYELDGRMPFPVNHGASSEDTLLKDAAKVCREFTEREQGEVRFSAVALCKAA
Outline: as §1

[6] = molecular target: T4, UCHL3 (UniProt P15374)
T4 sequence (whole entry): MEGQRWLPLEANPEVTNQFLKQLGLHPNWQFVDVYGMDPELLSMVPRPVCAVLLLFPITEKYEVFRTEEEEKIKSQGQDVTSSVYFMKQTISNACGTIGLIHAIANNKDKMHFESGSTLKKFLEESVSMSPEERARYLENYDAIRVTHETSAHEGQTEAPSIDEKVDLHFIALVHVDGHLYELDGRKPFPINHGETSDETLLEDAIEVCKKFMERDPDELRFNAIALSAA
Outline: as §1

[7] = molecular target: T5, UCHL5 (UniProt Q9Y5K5)
T5 sequence (whole entry): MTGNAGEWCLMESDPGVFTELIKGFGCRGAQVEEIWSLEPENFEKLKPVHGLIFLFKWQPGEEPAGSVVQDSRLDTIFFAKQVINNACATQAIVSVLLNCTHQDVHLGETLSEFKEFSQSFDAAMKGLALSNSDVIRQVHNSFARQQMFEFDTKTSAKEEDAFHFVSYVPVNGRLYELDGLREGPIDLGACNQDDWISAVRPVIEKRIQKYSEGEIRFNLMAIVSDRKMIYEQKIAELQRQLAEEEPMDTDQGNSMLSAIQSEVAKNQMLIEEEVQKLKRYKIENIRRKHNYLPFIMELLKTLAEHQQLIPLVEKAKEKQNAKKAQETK
Outline: as §1

[8] = molecular target: USP10 (UniProt Q14694)
USP10, sequence (Q14694 whole entry): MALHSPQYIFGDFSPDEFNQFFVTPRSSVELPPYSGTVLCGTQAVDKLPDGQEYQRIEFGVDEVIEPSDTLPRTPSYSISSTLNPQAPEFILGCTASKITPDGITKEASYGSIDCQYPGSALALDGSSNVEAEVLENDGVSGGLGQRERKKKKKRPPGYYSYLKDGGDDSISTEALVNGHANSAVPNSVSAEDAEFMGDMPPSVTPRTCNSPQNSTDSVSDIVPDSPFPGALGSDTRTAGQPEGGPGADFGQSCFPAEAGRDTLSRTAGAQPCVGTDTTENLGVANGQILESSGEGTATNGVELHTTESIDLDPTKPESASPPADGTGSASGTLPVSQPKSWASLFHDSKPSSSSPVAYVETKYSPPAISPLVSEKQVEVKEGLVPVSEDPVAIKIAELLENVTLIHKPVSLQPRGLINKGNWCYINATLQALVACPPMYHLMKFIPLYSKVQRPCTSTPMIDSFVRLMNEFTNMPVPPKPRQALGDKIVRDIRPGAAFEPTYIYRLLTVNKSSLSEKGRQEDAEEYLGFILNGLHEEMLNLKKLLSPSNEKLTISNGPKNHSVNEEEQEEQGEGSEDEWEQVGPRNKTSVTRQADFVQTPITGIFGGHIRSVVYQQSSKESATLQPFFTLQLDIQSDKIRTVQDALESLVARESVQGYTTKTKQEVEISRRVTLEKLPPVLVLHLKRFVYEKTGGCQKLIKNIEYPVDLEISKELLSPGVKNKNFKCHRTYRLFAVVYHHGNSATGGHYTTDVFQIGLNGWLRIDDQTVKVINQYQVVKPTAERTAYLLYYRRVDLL
Outline: as §1

[9] = molecular target: T6, USP15 (UniProt Q9Y4E8)
T6 sequence (whole entry): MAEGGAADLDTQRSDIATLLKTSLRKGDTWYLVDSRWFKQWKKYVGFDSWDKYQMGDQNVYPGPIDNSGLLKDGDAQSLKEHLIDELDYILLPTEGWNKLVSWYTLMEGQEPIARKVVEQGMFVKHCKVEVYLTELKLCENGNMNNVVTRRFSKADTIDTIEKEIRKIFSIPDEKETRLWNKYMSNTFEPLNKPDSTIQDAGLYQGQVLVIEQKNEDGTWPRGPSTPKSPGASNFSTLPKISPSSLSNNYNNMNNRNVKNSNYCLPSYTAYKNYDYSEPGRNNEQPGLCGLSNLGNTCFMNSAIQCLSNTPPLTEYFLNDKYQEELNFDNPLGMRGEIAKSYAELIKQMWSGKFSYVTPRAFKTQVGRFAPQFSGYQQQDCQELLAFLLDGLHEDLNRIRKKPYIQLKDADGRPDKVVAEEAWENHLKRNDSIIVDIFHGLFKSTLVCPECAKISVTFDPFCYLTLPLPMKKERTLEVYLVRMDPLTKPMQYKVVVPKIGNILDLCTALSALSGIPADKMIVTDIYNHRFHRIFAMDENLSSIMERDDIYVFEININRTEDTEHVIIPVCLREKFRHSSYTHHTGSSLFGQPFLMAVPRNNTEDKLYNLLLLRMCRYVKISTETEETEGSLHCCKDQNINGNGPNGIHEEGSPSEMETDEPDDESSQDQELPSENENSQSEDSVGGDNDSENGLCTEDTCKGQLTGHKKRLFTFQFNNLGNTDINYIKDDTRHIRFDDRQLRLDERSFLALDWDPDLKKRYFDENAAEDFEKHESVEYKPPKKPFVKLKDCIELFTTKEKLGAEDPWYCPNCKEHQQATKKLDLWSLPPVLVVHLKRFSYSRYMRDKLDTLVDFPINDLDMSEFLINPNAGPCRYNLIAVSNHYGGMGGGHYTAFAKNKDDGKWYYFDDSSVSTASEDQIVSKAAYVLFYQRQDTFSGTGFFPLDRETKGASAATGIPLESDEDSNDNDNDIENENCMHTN
Outline: as §1

[10] = molecular target: USP16 (UniProt Q9Y5T5)
USP16, sequence (Q9Y5T5 whole entry, looked up): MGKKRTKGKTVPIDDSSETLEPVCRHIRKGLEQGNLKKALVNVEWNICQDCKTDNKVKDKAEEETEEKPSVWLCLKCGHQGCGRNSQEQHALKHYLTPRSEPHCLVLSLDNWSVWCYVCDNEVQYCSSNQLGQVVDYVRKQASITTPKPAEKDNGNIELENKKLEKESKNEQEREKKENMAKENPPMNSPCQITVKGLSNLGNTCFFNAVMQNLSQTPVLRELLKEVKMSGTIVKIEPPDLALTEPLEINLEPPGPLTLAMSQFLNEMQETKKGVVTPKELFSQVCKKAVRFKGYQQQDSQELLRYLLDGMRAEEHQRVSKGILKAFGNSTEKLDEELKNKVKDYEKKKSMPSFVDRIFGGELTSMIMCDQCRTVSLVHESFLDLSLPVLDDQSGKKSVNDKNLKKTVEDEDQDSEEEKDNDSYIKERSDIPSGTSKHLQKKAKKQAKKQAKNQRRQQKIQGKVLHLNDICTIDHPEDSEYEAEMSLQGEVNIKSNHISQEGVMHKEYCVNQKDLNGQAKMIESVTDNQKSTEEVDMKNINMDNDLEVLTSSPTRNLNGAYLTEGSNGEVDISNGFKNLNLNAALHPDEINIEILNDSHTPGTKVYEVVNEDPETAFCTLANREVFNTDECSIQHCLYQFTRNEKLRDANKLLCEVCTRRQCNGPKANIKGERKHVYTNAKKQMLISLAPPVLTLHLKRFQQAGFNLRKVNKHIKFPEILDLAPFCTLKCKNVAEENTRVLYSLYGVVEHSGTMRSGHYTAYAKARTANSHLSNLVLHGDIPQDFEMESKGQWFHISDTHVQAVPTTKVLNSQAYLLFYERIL
Outline: as §1

Measured: log2 ratio of Biotin-Ahx-Ub-VS probe labelling

Cc1cccc2nc(CCNC(=O)CCl)cn12.Cl
active: [5] -2.08
inactive: [1] -0.459 | [2] -0.556 | [3] -0.224 | [4] -0.141 | [6] -0.0466 | [7] -0.344 | [8] -0.121 | [9] -0.369 | [10] 0.0184
